Screening data from PubChem BioAssay.
Nrf2 inh = Nrf2 pathway inhibition. A549 ARE-Fluc reporter, luciferase luminescence, 18-24 h. Potency, µM (highest dose often 46 µM), usual class: inhibitors. 360,000 tested, 2.1% active. AID 504444; note: nearly all actives have a fitted effect of over 60% in size
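Nrf2 activity is the BugLite luminescence, read 15 min after reagent at room temperature, following CellTiter-Fluor cytotoxicity readout (30 min, 37C). Compound titrations were applied for 18-24 h to 5000 A549 ARE_Fluc cells/well in 5% FBS OPTI-MEM.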
Giardia killer = kills Giardia lamblia; Giardia lamblia trophozoite viability; activity change, % at 7.66 µM, hits read low; 340,000 tested, 0.15% active; AID 540267; in the data active = activity change below about -80%; inconclusive = between about -30% and that limit;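 note: parasites exposed to compound for two days anaerobically before the ATP read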
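Trophozoites 100 cells/well + cpd; 48 hrs, 37 deg C, anaerobic. ATPLite 1-Step added, 15-30 min RT, luminescence read (ATP-based viability).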
KB-V1 cytotox = kills drug-selected multidrug resistant KB-V1 cells | KB-V1 MDR cells viability, CellTiter-Glo, 72 h | Potency, µM (top dose mostly 46.1 µM), hits mostly cytotoxic | 400,000 tested, 3.4% active | AID 1347076; note: nearly all actives have a fitted effect of over 60% in size
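Luminescent ATP read-out (CellTiter-Glo, 10 min) measures survival of drug-selected KB-V1 MDR cells after 72 h, 37 degrees C compound exposure. Medium: phenol-red-free DMEM, 10% FBS. Values from fitted concentration-response curves.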
PI4K2A block = inhibitors of human PI4K2A | purified PI4K2A, ADP-Glo luminescence, 1 h; hits give low values | activity change, negative = inhibition, % at 76.9 µM | 420,000 tested, 0.13% active; in the data active = activity change below about -50%; inconclusive = mostly about -30% to -49%
Target sequence (Q9BTU6 whole entry, looked up): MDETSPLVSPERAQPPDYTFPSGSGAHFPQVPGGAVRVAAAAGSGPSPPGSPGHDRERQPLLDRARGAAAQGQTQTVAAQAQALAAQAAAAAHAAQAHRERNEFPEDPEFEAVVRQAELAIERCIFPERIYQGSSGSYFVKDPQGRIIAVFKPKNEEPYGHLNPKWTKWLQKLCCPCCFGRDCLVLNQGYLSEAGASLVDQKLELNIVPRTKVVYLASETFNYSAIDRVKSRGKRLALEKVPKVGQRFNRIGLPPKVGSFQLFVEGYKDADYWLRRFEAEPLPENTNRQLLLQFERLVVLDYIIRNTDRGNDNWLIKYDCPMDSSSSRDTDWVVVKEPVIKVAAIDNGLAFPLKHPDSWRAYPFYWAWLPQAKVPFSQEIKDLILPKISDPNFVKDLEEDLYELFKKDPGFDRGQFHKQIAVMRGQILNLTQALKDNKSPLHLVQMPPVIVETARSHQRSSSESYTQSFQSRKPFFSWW
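PI4K2A activity was measured by ADP-Glo luminescence: enzyme (4 ug/mL stock) and phosphatidylinositol (1.2 mM stock) in Tris pH 7.5/MgCl2/EGTA/Triton X-100 buffer were reacted with ATP (300 microM stock) for one hour at ambient temperature.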
KB-3-1 cytotox = kills parental KB-3-1 adenocarcinoma cells. KB-3-1 viability, CellTiter-Glo ATP luminescence, 72 h. Potency, µM (top dose mostly 46.1 µM), most hits filed as cytotoxic. 400,000 tested, 1.4% active; note: nearly all actives have a fitted effect of over 60% in size
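Parental KB-3-1 adenocarcinoma cells in phenol-red-free DMEM with 10% FBS were pin-treated with compounds at several concentrations, incubated 72 h at 37 °C, and viability read by CellTiter-Glo luminescence; concentration-effect curves were fitted after normalization.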
A549 tox = counter-screen for Nrf2 inhibitors: cytotoxicity in A549 cells; A549 ARE-Fluc cells, CellTiter-Fluor viability, 18-24 h; Potency, µM (doses to about 46 µM), actives largely listed as inhibitors; 390,000 tested, 0.16% active
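Cytotoxicity counterscreen: CellTiter-Fluor fluorescence was measured in A549 ARE_Fluc cells after 18-24 h of compound exposure in a concentration series. The subsequent BugLite luminescent read reports ARE-luciferase activity.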
Of the large screens only hits and unclear results are named; the others gave an inactive call; ! = not active in a repeat. In the library only some 5.7% were active in any assay of this set; here they are far more common. Unless noted, calls come from the whole dose curve; as a rule, active = well fitted curve in the direction sought with a large enough effect; inconclusive = small, poorly fitted or top-dose-only effect, or another doubt; inactive = no such curve, though single readings can be large; an effect the other way counts as inactive or inconclusive.

CCOC(=O)[C@@]12CCCC3=C1N(CCC3)C(=O)[C@H]2CC(=O)NCCC(C)C	none (no result: Nrf2 inh, Giardia killer, KB-V1 cytotox, KB-3-1 cytotox, A549 tox)
COCCn1c(SCc2nnc(-c3ccccc3)o2)nc2sc3c(c2c1=O)CCC3	KB-V1 cytotox 6.5µM
Cc1cc(Br)ccc1NC(=O)c1sc2ncnc(N3CCN(c4ccccn4)CC3)c2c1C	KB-V1 cytotox inconclusive, KB-3-1 cytotox 6.51µM
COc1ccc(C(=O)NCCc2cc3ccc(C)c(C)c3[nH]c2=O)cc1OC	Nrf2 inh inconclusive
CCS(=O)(=O)N1Cc2ccccc2CC1C(=O)Nc1nc2c(C)cccc2s1 (configuration not stated)	KB-V1 cytotox 2.9µM
COC(=O)[C@]12C=CCN1[C@@H](c1ccc(OC)c(OC)c1)c1c(c3ccccc3n1S(=O)(=O)c1ccc(C)cc1)C2	none (no result: Nrf2 inh, Giardia killer, KB-V1 cytotox, KB-3-1 cytotox, A549 tox)
COc1cc(-c2nnc(-c3ccncc3)o2)ccc1OCc1ccccc1	none
COC(=O)c1ccccc1NC(=O)N1CCN(C(=O)c2ccco2)CC1	KB-V1 cytotox 7.31µM, KB-3-1 cytotox inconclusive
O=C(Nc1ccc(Br)cc1)c1ccc(F)c(S(=O)(=O)N2CCc3ccccc32)c1	A549 tox inconclusive (no result: Nrf2 inh, Giardia killer, KB-V1 cytotox, KB-3-1 cytotox)
C=CCOC(=O)N[C@H](c1ccc2ccccc2c1)[C@H](C)/C=C/CC(=O)OC	none (no result: Nrf2 inh, Giardia killer, KB-V1 cytotox, KB-3-1 cytotox, A549 tox)
COc1ccc(CCNC(=O)CSCc2ccc([N+](=O)[O-])cc2)cc1OC	none
Cc1ccc(C2=NCCn3c2c2ccc(C(F)(F)F)cc2[n+]3[O-])cc1	Giardia killer -84
Cc1cccc(N2CCN(C(=O)c3cnn(-c4ccccc4)c3C3CCN(C(=O)OC(C)(C)C)CC3)CC2)c1C	KB-3-1 cytotox inconclusive (no result: Giardia killer)
CCOc1ccc(NC(=O)CSc2cc(C)c3ccccc3n2)cc1	none (no result: Nrf2 inh, Giardia killer, KB-V1 cytotox, KB-3-1 cytotox)
COc1ccc(CCNC(=O)Nc2ccc3c(c2)[C@]2(CC(=O)N(CC(C)C)C2c2ccccc2)C(=O)N3C)cc1OC (some centres not stated)	none (no result: Nrf2 inh, Giardia killer, KB-V1 cytotox, KB-3-1 cytotox, A549 tox)
O=C(CSC(=S)N1CCCCC1)Nc1nc(-c2ccccc2)c(-c2ccccc2)o1	Nrf2 inh inconclusive, KB-V1 cytotox 23µM
FC(F)(F)c1cc(-c2ccccc2)nc(N2CCCCC2)n1	none (no result: Nrf2 inh)
Cc1cc2c(s1)c1cnn(Cc3ccccc3F)c(=O)c1n2C(C)C	Nrf2 inh inconclusive (no result: Giardia killer, KB-V1 cytotox, PI4K2A block, KB-3-1 cytotox)
Cc1oc2ccc(O)c(CN3CCCCCC3)c2c1C(=O)Nc1cccc(C(F)(F)F)c1	none (no result: Giardia killer, KB-V1 cytotox, KB-3-1 cytotox)
CCCCCOc1ccc(CN2CCOCC2)cc1Cl	Nrf2 inh inconclusive
Cc1nn2c(-c3ccco3)ccnc2c1-c1ccc(Cl)cc1	Nrf2 inh inconclusive, KB-V1 cytotox inconclusive (no result: Giardia killer)
Cc1ccc(C(NC(=O)NC(C)c2ccccc2)C(Cl)(Cl)Cl)cc1F (configuration not stated)	Nrf2 inh 16µM, KB-V1 cytotox 21µM, KB-3-1 cytotox inconclusive, A549 tox inconclusive
CC1=NN(c2ccccc2)C(=O)C1C(=O)c1ccc(Cl)cc1 (configuration not stated)	Nrf2 inh 18.4µM, KB-3-1 cytotox inconclusive, A549 tox inconclusive
O=c1c2ccccc2nc(/C=C/c2ccc(O)cc2)n1CCc1ccccc1	Nrf2 inh inconclusive, KB-V1 cytotox 14.6µM
Cc1nc(NC(=O)c2ccc(F)cc2)sc1C(=O)Nc1ccc2c(c1)CCC2	none
Cc1nc(-c2cccnc2)sc1C(=O)Nc1ccc(Cl)cc1	Nrf2 inh inconclusive, KB-V1 cytotox 18µM
